According to PubChem BioAssay AID489025 (Southern Research Specialized Biocontainment Screening …, 2010):
Screen size: about 2,300 compounds; about 790 (34%) were called active. The list shows a part of the results. Entries with a potency or affinity are not part of this list. A number with no mark means an inactive call. No rule for the calls is given here.

experiment: THP-1 cell cytotoxicity, dose response, cytotoxicity control for non-replicating M. tuberculosis project (AID 489025); details: THP-1 cell viability; series mostly up to 40 µM; viability: at the top concentration

Row | Compound | viability [%]
1 | Cc1cc(C)cc(OC(=O)CCN2C(=O)c3ccccc3C2=O)c1 | 100
2 | O=C1c2ccccc2C(=O)N1CCOc1ccc(F)cc1 | 95.2
3 | O=C(c1ccc([N+](=O)[O-])o1)N1CCN(c2nc3ccc(F)cc3s2)CC1 | 106
4 | COc1cccc2cc(C(=O)c3ccc([N+](=O)[O-])cc3)oc12 | 85.8
5 | C=CC[n+]1ccn(-c2nc3ccccc3nc2[N-]S(=O)(=O)c2cccs2)c1 | 110
6 | CC(=O)CCC1CC(c2ccc(Cl)cc2)=NO1 (stereo unspecified) | 103
7 | CCCCCCNC(=O)c1ccc(Br)o1 | 104
8 | Cc1c(Cl)cccc1NC(=O)C(=O)NNC(=O)c1ccccc1F | 79.9
9 | CCOC(=O)c1c(NC(=O)COC(=O)c2ccccn2)sc2c1CCC2 | 97.1
10 | O=C(Nc1nnc(-c2cc(Cl)ccc2Cl)o1)C1=COCCO1 | 75.8
11 | O=C(CCN1C(=O)S/C(=C\c2ccc(F)cc2)C1=O)Nc1ccc(C(=O)O)c(O)c1 | 107
12 | O=C(NNC(=O)c1ncc(Cl)c(Cl)c1Cl)c1ccc(F)cc1 | 92.2
13 | CC1CCN(CCOCCSc2ccc(Cl)cc2)CC1 | 74
14 | COc1ccc2cc(C(=O)NCc3ccccc3)c(=O)oc2c1 | 103
15 | O=C(CCC1CCCC1)NCc1ccccn1 | 107
16 | COc1ccc(NC(=O)COc2ccc3c(c2)CCC3)cc1 | 111
17 | Cc1ccc(C2=N/C(=C\c3cccnc3)C(=O)O2)cc1 | 117
18 | O=C1OC(/C=C/c2ccccc2)=NC/1=C\c1cccnc1 | 119
19 | C=CCn1c(=O)c(C(=O)Nc2cccnc2)c(O)c2ccccc21 | 103
20 | CCn1c(=O)c(C(=O)Nc2ncccc2C)c(O)c2ccccc21 | 71.2
21 | Cn1c(=O)c(Oc2ccc(Cl)cc2)c(O)c2ccccc21 | 118
22 | Cc1cccnc1NC(=O)c1c(O)c2ccccc2n(C)c1=O | 85.8
23 | COc1cc(C2C3=C(CC(C)(C)CC3=O)OC(N)=C2[N+](=O)[O-])ccc1O (stereo unspecified) | 97.8
24 | CCCCOc1ccc(CSCCN)cc1Cl | 99.1
25 | O=C1N(c2ccc3c(c2)OCCO3)C(c2ccccc2)C1(F)F (stereo unspecified) | 117
26 | NC(=O)COc1ccc2cc(-c3ccc(F)cc3)c(=O)oc2c1 | 119

Row | Compound | viability [%]
27 | Cc1n[nH]c(=S)n1/N=C/c1ccc(OCc2ccc(Cl)cc2Cl)cc1 | 107
28 | CN1CCC(O)(c2cccs2)C(C(=O)c2cccs2)C1 (stereo unspecified) | 74.7
29 | CC1CCN(C(=O)C2COc3ccccc3O2)CC1 (stereo unspecified) | 102
30 | CCCn1c(=O)c(C(=O)N/N=C/c2ccccc2F)c(O)c2ccccc21 | 78.5
31 | C/C(=N\Nc1nc2ccccc2[nH]1)c1ccc(N2CCOCC2)cc1 | 81.7
32 | CCCCN(C/C=C/c1ccccc1OC)Cc1ccccc1 | 88.6
33 | COc1ccc(N2C(=O)CC(Sc3nc4ccccc4s3)C2=O)cc1OC (stereo unspecified) | 108
34 | CCOc1cccc2cc(C(=O)NC(C)c3ccccc3)c(=N)oc12 (stereo unspecified) | 74.4
35 | O=C(COc1cccc2ccccc12)Nc1ccc(Cl)cc1C(=O)O | 114
36 | O=C(NCc1cccs1)c1cc(-c2ccc(O)cc2)on1 | 109
37 | O=C(OCC(=O)N1CCCCC1)c1cc2ccccc2cc1O | 103
38 | Cc1cccc(NC(=O)CO/N=C/c2ccc3c(c2)OCO3)c1 | 92.5
39 | O=C(NCc1cccs1)c1ccc(Br)o1 | 103
40 | O=C(CN1CCN(c2ccc([N+](=O)[O-])cc2)CC1)Nc1ccccn1 | 74.5
41 | O=C(Nc1ncccn1)c1ccc([N+](=O)[O-])o1 | 91.8
42 | Cc1csc(NC(=O)c2cc([N+](=O)[O-])cc([N+](=O)[O-])c2)n1 | 93.5
43 | COc1cccc(COC(=O)c2sc3nc4n(c(=O)c3c2C)CCC4)c1OC | 107
44 | O=C(Nc1ccc(-c2nc3ccccc3c(=O)o2)cc1)c1ccco1 | 100
45 | O=C(N/N=C/c1ccc(OC(=O)c2ccco2)cc1)c1ccccn1 | 94.2
46 | CC(C)(C)/C(O)=C/c1nc2ccccc2oc1=O | 93.4
47 | O=C1N/C(=N\c2ccccn2)SC1Cc1ccc(Cl)cc1 (stereo unspecified) | 103
48 | CO/N=C/CC(=O)c1ccc(OC)cc1 | 96.5
49 | COc1ccc(/C(=N/O)C(C)(C)NO)cc1 | 90.7
50 | Cc1cc2nc(CSc3ccc(Cl)cc3)cc(=O)n2[nH]1 | 96.9
51 | CSCCC(=O)N1CCCC(N2CCN(c3cccc(C(F)(F)F)c3)CC2)C1 (stereo unspecified) | 96.2
52 | CCC(C)c1ccc(OCCn2ccnc2)cc1 (stereo unspecified) | 76.9

Row | Compound | viability [%]
53 | C/C(=C\C(=O)c1ccncc1)Nc1ccccc1O | 111
54 | CCOC(=O)c1ccc(NC(=O)CCSCCc2ccccn2)cc1 | 103
55 | Cc1ccc(OCCCCc2c(C)n[nH]c2C)cc1 | 77.8
56 | CC1CCc2c(sc3nc(CSc4ncn[nH]4)[nH]c(=O)c23)C1 (stereo unspecified) | 97
57 | CC1CC(C)CN(CCOCCSc2ccc(Cl)cc2)C1 (stereo unspecified) | 73.7
58 | Cc1cc(Cl)ccc1NNC(=O)c1cccs1 | 106
59 | O=C(c1ccccc1)c1nc[nH]c1C(=O)Nc1ccccc1 | 70.5
60 | CN(C)CCC(=O)N1c2ccccc2Sc2ccc(Cl)cc21 | 90.3
61 | O=S1(=O)N=C(N/N=C/C=C/c2ccccc2)c2ccccc21 | 84.3
62 | COc1ccc(OCc2n[nH]c(=S)o2)cc1 | 103
63 | CCCCn1c(N)c(-c2nc3ccccc3o2)c2c([N+](=O)[O-])nn(CC)c(=O)c21 | 113
64 | CCOCC(=O)Nc1ccc(C)c(Cl)c1 | 111
65 | CSC1=N/C(=C\c2ccc(Br)o2)C(=O)S1 | 118
66 | Cc1ccc(-c2nnc(C)c(N3CCCC3)n2)cc1 | 122
67 | O=C(CN1CCN(c2ccccc2O)CC1)Nc1ccc2c(c1)CCC2 | 82.9
68 | CCOc1ccc(OCCSc2ccc(S(=O)(=O)N3CCN(C)CC3)cn2)cc1 | 76.5
69 | Cc1cc2cc(CNC(=O)COc3ccccc3)ccc2n1C | 107
70 | CC(C)c1ccc(OCC(=O)NCc2ccccc2)cc1 | 82.5
71 | Cc1cc(C(=O)N/N=C/C=C/c2ccccc2)c(C)o1 | 79.3
72 | Cc1cccc(NC(=O)c2cc3ccccc3o2)c1 | 86
73 | COc1ccc(NC(=O)c2cc3ccccc3o2)cc1 | 107
74 | NC(=O)COC(=O)c1sc2ccccc2c1Cl | 91.8
75 | Cc1nonc1C(=O)N/N=C/c1ccc([N+](=O)[O-])o1 | 98.2
76 | O=C(Nc1ccc(Cl)c(Cl)c1)O/N=C/c1ccncc1 | 86
77 | O=C(NC1CC2CCC1C2)C1COc2ccccc2O1 (stereo unspecified) | 94.5
78 | O=C(NCc1ccccc1)c1cc2ccccc2oc1=O | 114

Row | Compound | viability [%]
79 | O=C(NCCc1cccc(Cl)c1)c1cc2ccccc2oc1=O | 111
80 | O=C(O)c1ccc(-n2nc(C(F)(F)F)c3c2CCCC3)cc1 | 118
81 | O=C(COc1ccc2ccccc2c1)Nc1ccncc1 | 101
82 | S=c1[nH]cnc2sc(-c3ccccc3)cc12 | 75.2
83 | CCn1c(-c2ccco2)nc2ccccc21 | 121
84 | Clc1ccccc1OCc1nnc(-c2ccccc2)o1 | 83.9
85 | CCOC(=O)c1csc(COc2ccccc2Cl)n1 | 111
86 | COc1cccc(COC(=O)CCNC(=O)c2ccc(Br)cc2)c1OC | 113
87 | CC(=O)c1ccc(NC(=O)C(Cc2ccccc2)n2cccc2)cc1 (stereo unspecified) | 115
88 | Cc1cc(NC(=O)COc2ccccc2)ccc1Cl | 85.1
89 | O=C(NC1CCCC1)c1cc(-c2cccs2)on1 | 85.4
90 | CCOc1cc(-c2nnc(NC(=O)c3ccco3)o2)cc(OCC)c1OCC | 76.8
91 | Cc1cc(C)c(OCC(=O)Nc2nnc(-c3ccco3)o2)c(C)c1 | 120
92 | O=C(Nc1nnc(C2=COCCO2)o1)c1ccc(Cc2ccccc2)cc1 | 78.6
93 | Cc1ccsc1C(=O)OCC(=O)Nc1nnc(-c2ccccc2)o1 | 103
94 | CCc1ccc(NC(=O)CCc2ccc(C)o2)cc1 | 99
95 | C=CCn1c(O)c(C(C)=Nc2ccc(C(=O)OCC)cc2)c(=O)[nH]c1=O | 104
96 | Oc1ccc2cc(Br)ccc2c1CN1CCCC1 | 95.8
97 | Cc1ccc(S(=O)(=O)NCC(=O)OCCOc2cccc(Cl)c2)cc1 | 116
98 | O=C(Nc1nnc(-c2ccccc2Cl)o1)c1cccnc1 | 82.8
99 | O=C(Nc1nnc(-c2ccccc2Cl)o1)c1ccco1 | 85.8
100 | CC(C)OC(=O)c1cc(C(=O)c2cc(Cl)ccc2O)coc1=N | 101
101 | COc1c[nH]n(C2CCCCC2)c(=O)c1=O | 96.4
102 | Cc1ccc(N=N/C(=C\O)C(=O)c2ccncc2)cc1 | 74
103 | O=C(NNC1CC(=O)N(c2ccccc2)C1=O)c1ccco1 (stereo unspecified) | 115
104 | NC(=O)N/N=C/c1ccccc1OC(=O)c1cc2ccccc2oc1=O | 131

Row | Compound | viability [%]
105 | Cc1ccc(C(=O)N2N=C(CC(C)C)CC2(O)C(F)(F)F)o1 (stereo unspecified) | 101
106 | Cn1nnc(NC(=O)COc2ccc(C3CCCCC3)cc2)n1 | 104
107 | Cc1cc(O)c(-c2cc(O)c(C)cc2O)cc1O | 95.9
108 | COc1ccc(-c2nnc(SCC(C)C)o2)cc1 | 81.9
109 | COc1ccc(-c2nnc(NC(=O)C3=COCCO3)o2)cc1 | 102
110 | Cc1ccn2nc(S(=O)(=O)Nc3c(F)cccc3F)nc2n1 | 101
111 | COc1cccc(NC(=O)c2ccc(-c3ccc([N+](=O)[O-])cc3)o2)c1 | 98.6
112 | CC(=O)Nc1ccc(NC(=O)c2cc([N+](=O)[O-])cc([N+](=O)[O-])c2)cc1 | 102
113 | COc1ccc(CNC(=O)c2cc3cccc(O)c3oc2=N)cc1 | 107
114 | CCOC(=O)COc1ccc2c(=O)c(-c3ccccc3OC)coc2c1 | 114
115 | COC(=O)COc1ccc(-c2nn(C)c(=O)c3ccccc23)cc1 | 86.9
116 | O=C(CNC(=O)c1ccco1)OCc1ccc(C(=O)Oc2ccccc2)cc1 | 106
117 | CCOC(=O)c1ccc(NC2OC(=O)c3ccccc32)cc1 (stereo unspecified) | 110
118 | CCOC(=O)CC(=O)Nc1ccc(C(=O)OCC)cc1 | 88.2
119 | c1ccc(C2=Nc3ccccc3OC2)cc1 | 115
120 | O=C(CCc1c[nH]c2ccccc12)Nc1ncccc1O | 126
121 | O=C(N/N=C/c1ccccn1)c1ccccc1 | 70.2
122 | O=C(N/N=C/c1ccccn1)c1cccc(S(=O)(=O)Nc2ccccc2Cl)c1 | 87.6
123 | C/C(=N\Nc1ccc(Cl)cc1)c1ccccn1 | 93.5
124 | Cc1ccnc(NC(=O)CCc2c[nH]c3ccccc23)c1 | 74.2
125 | CC(C)c1ccc(/C=N/NC(=O)c2ccccn2)cc1 | 91.5
126 | COc1cc(/C=N/NC(=O)c2ccccn2)ccc1OC(=O)c1cccs1 | 88.8
